DT40 TDP1 CPT: qHTS for Inhibitors of human tyrosyl-DNA phosphodiesterase 1 (TDP1): qHTS in cells in presence of CPT; actives 12% (n = 420,000); chicken DT40 Tdp1-/-;hTDP1 cells + 20 nM CPT, ATP luminescence, 48 h; Potency, µM (doses to about 46.2 µM), inactives show top-dose activity change, negative = growth inhibition, usual class: inhibitors; AID 686979, 2013; also: nearly all actives have a fitted effect of over 55% in size
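Chicken DT40 Tdp1-/- cells stably complemented with human TDP1 were seeded at 400 cells/well in medium containing 20 nM camptothecin, exposed to pin-transferred compounds, and grown at 37 °C for at least 48 hr. Viability was read as ATP luminescence.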
ALOX12 inh: Primary qHTS assay for inhibitors of human arachidonate 12S-lipoxygenase (ALOX12): Round 2 | purified 12hLO, xylenol orange hydroperoxide absorbance | actives 1.1% (n = 580,000) | Polyunsaturated fatty acid lipoxygenase ALOX12 (Homo sapiens), P18054 | Potency, µM (highest dose often 108 µM), without a hit: top-dose activity change, negative = inhibition, hits mostly inhibitors | AID 1671190, 2021
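Purified human 12hLO at 150 nM in 25 mM Hepes, 0.01% Triton X-100, pH 7.0, preincubated 15 min at room temperature with compound. Reaction started with 40 uM arachidonic acid, 30 min at room temperature. Hydroperoxide measured by Fe-xylenol orange, 573/405 nm absorbance ratio.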
TDP1 cell noCPT: qHTS for Inhibitors of human tyrosyl-DNA phosphodiesterase 1 (TDP1): qHTS in cells in absence of CPT | actives 15% (n = 420,000) | Potency, µM (doses to about 46.2 µM), for the others: top-dose activity change, negative = growth inhibition, most hits filed as inhibitors | DT40 Tdp1-/- hTDP1 cells, no CPT, ATP luminescence, 48 h; also: nearly all actives have a fitted effect of over 55% in size
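Chicken DT40 Tdp1-/- cells stably complemented with human TDP1 were seeded at 400 cells/well with DMSO in place of 20 nM camptothecin. After compound pinning, cells grew at least 48 hr at 37 °C; viability read by CellTiter-Glo luminescence.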
ELG1 DNA repair: qHTS screen for small molecules that inhibit ELG1-dependent DNA repair in human embryonic kidney (HEK293T) cells expressing luciferase-tagged ELG1; actives 2.3% (n = 330,000); AID 504467, 2011; HEK293T ELG1-luciferase reporter, luminescence, 16 h; DNA damage induced by 5-fluorouridine; Potency, µM (top dose mostly 46.1 µM), for inactives: at the highest dose activity change, negative = inhibition, actives largely listed as inhibitors; also: nearly all actives have a fitted effect of over 55% in size
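Luminescence from the luciferase reporter, measured 30 min after ONE-Glo reagent at room temperature, was the read-out. Beforehand, 2,000 cells per well were exposed for 16 hr at 37 °C to 5-fluorouridine together with compound or vehicle.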
Gal4-VP16 FLuc: VP16 counterscreen qHTS for inhibitors of ROR gamma transcriptional activity. Drosophila S2 Gal4-VP16 UAS-luciferase, luminescence, 20 h. Potency, µM (doses to about 53.6 µM), inactives show at the highest dose activity, negative = inhibition, usual class: inhibitors. actives 3.5% (n = 310,000). AID 2546, 2010;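 also: Gal4-VP16 expression switched on by copper sulfate through the metallothionein promoter; nearly all actives have a fitted effect of over 50% in size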
RORgamma inh: qHTS for inhibitors of ROR gamma transcriptional activity. actives 5.4% (n = 310,000). Potency, µM (doses to about 53.6 µM), without a hit: at the highest dose activity change, negative = inhibition, actives largely listed as inhibitors. AID 2551, 2010. Drosophila S2 Gal4-RORgamma UAS-luciferase reporter, 20 h. Nuclear receptor ROR-gamma (Mus musculus), P51450; also: nearly all actives have a fitted effect of over 60% in size
Target sequence (P51450 whole entry, looked up, the tested form may be a part): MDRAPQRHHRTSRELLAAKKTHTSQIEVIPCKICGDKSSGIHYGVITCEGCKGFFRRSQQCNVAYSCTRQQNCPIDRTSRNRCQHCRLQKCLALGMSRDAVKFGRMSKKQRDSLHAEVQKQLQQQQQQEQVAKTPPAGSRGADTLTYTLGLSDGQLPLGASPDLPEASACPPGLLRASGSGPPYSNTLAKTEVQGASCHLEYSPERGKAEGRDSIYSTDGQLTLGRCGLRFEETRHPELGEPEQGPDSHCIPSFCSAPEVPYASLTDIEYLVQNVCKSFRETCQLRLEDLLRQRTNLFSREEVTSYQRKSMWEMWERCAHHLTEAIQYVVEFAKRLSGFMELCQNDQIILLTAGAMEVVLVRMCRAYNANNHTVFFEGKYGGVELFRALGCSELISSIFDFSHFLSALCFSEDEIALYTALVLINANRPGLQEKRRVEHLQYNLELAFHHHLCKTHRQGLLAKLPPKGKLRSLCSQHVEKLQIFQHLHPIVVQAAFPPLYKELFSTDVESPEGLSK
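Drosophila S2 cells stably expressing Gal4-DBD/mouse RORγ fusion under metallothionein promoter plus UAS-luciferase; compound 1 h, then 700 uM CuSO4 induction for 20 h at ambient temperature; inhibition read as reduced luminescence.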
The depositor's hits bear a star; ? = inconclusive; . = no result shown; [ ] = remark or other dose. A selection: hits, their analogues and other compounds. The true share with any hit is near 15%. Calls follow the shape of the dose curve; as a rule, active = well fitted curve in the direction sought with a large enough effect; inconclusive = small, poorly fitted or top-dose-only effect, or another doubt; inactive = no such curve, though single readings can be large; an effect the other way counts as inactive or inconclusive. % is scaled to controls: 0 for no effect and ±100 for the full control effect; potency is read from the fitted curve at half-maximal effect.

SMILES	DT40 TDP1 CPT	ALOX12 inh	TDP1 cell noCPT	ELG1 DNA repair	Gal4-VP16 FLuc	RORgamma inh
COc1ccc(-n2ncc(C(=O)NCCCN3CCCCC3)c2C2CCN(C(=O)OC(C)(C)C)CC2)cc1	18µM*	-17%	18µM*	.	.	.
Cc1cc(/C=C(\C#N)c2cccc(C(F)(F)F)c2)c(C)n1C	.	40µM*	.	.	.	.
COCCn1cnnc1SCC(=O)Nc1cc(OC)c([N+](=O)[O-])cc1C	-13%	-2%	-5%	-20%	-5%	0%
CN1c2cccnc2CN(Cc2ccc(OC(F)(F)F)cc2)CC[C@H]1CO	.	32%[176 µM]	.	.	.	.
CC(C)c1ccc(NC(=O)COc2ccc(C3SCCS3)cc2)cc1	?	11%	23µM*	-2%	6%	0%
Cc1cc(Br)cc(Cl)c1OCC(=O)Nc1cccc(N2CCCC2=O)c1	.	1%	.	.	.	.
CC1CCCN(c2nnc(NC(=O)Nc3ccc4c(c3)OCCO4)s2)C1 (centres undefined)	.	-11%	.	.	.	.
O=C(N/N=C/c1ccccn1)c1cc(-c2ccc(Br)cc2)nc2ccccc12	2.6µM*	136%	1.8µM*	?	1.1µM*	0.63µM*
COc1ccc(OC)c(NC(=O)C2CCN(Cc3cnn(-c4ccccc4)c3-n3cccc3)CC2)c1	16µM*	-10%	?	23µM*	-11%	15%
O=S(=O)(CCN1CCN(c2ccccc2F)CC1)c1ccccc1	.	-3%	.	.	.	.
O=C(/C=C/c1ccc(O)c([N+](=O)[O-])c1)c1ccc2ccccc2c1	18µM*	-12%	23µM*	2%	-8%	-17%
COc1c(Cl)cc(C(=O)Nc2ccccc2-c2ccccc2)cc1Cl	?	6%	29µM*	10%	-7%	-1%
COc1ccc(C2C=C(c3ccc(Cl)cc3)Nc3nc(-c4ccc(Cl)cc4)nn32)cc1 (centres undefined)	8.2µM*	5.6µM*	4.6µM*	.	.	.
CN(Cc1ccccc1N1CCCCC1)C(=O)c1cccc(S(=O)(=O)N2CCOCC2)c1	.	1%	.	.	.	.
O=C(O)c1ccccc1C(=O)N1CCN(Cc2ccc3c(c2)OCO3)CC1	10%	-1%	24%	9%	4%	-15%
CCCCCn1c(CN2CCN(c3cc(Cl)ccc3C)CC2)nc2c1c(=O)[nH]c(=O)n2C	14µM*	-16%	13µM*	?	-10%	-15%
Cc1cc(OCc2cc(C(=O)N(C)C3CCOC3)no2)cc(C)c1Cl (centres undefined)	16µM*	3%	16µM*	?	3%	29%
CC1CCN(c2ncncc2-c2nc(-c3ccccc3)no2)CC1	.	18%	.	.	.	.
Cc1cccc(N(C)C(=O)Cc2nn(C)c(=O)c3ccccc23)c1C	.	0%	.	.	.	.
Cc1ccc(C(=O)O/N=C(\N)c2ccccn2)c(Cl)c1	?	24%	?	?	2.8µM*	0.71µM*
COc1ccccc1C(=O)Nc1ccnn1C1CCN(C/C=C/c2ccccc2)CC1	23µM*	-3%	?	-5%	4%	-2%
CC(=O)c1ccc(NS(=O)(=O)c2ccc(CC(C)C)cc2)cc1	?	-12%	?	4%	10µM*	?
C[C@@H]1CN([C@H](C)CO)C(=O)c2c(c3ccccc3n2C)-c2ccccc2CO[C@H]1CN(C)Cc1ccccc1	?	-19%	?	.	.	.
S=C(NCc1ccco1)Nc1ccc(Br)cn1	-21%	?	-14%	2%	3.5µM*	3.2µM*
COc1ccc(N2CCN(C(=O)Cc3coc4ccc(C)cc34)CC2)cc1	18µM*	-21%	?	.	.	.
SMILES	DT40 TDP1 CPT	ALOX12 inh	TDP1 cell noCPT	ELG1 DNA repair	Gal4-VP16 FLuc	RORgamma inh
CCC1CCCCN1Cc1c(O)ccc2c(=O)c(-c3ccccc3)coc12 (centres undefined)	7.3µM*	-62%	10µM*	?	-8%	-9%
CC(C)C(=O)NCCNC(=O)c1ccc2ccccc2n1	.	-8%	.	.	.	.
O=C(NNc1ncnc2c1cnn2-c1cccc(Cl)c1)c1ccco1	-20%	-16%	-11%	-3%	7.1µM*	5µM*
c1ccc2[nH]c(CN3CCCCC3)nc2c1	-3%	9%	-4%	3%	?	9%
CCOC(=O)C1CCN(C(=O)c2coc(COc3cccc(F)c3)n2)CC1	.	108%	.	.	.	.
Cc1ccc(C2=CC(c3ccccc3C)n3c(nc4ccccc43)N2)cc1 (centres undefined)	?	27%	?	.	.	.
C=CCSc1nc(N)c(C(=O)Nc2ccccc2OC)cc1C(=O)Nc1ccccc1	8.2µM*	0%	8.2µM*	-11%	9%	-2%
Cc1cccc(-c2cc3c(nn2)-c2ccccc2C3=O)c1	?	-3%	?	?	?	-15%
COc1ccc(-c2sc3ccc(N4CCOCC4)cc3c2C#CC(C)(C)O)cc1	21µM*	?	9.2µM*	-14%	.	.
O=C(CC(SCc1ccco1)c1ccc(O)cc1)c1cccs1 (centres undefined)	?	4%	23µM*	?	-14%	0.89µM*
C[C@H](CO)N1C[C@H](C)[C@@H](CN(C)C(=O)Nc2ccc(C(F)(F)F)cc2)Oc2c(NC(=O)NC3CCCCC3)cccc2C1=O	-84%	-10%	?	?	.	.
CC(C)C(C)NC(=O)c1ccc(I)cc1 (centres undefined)	.	26%	.	.	.	.
COc1ccc(Nc2nccc3c(=O)cc(N4CCOCC4)oc23)cn1	.	25µM*	.	.	.	.
Cc1ccc(S(=O)(=O)NNC(=S)Nc2ccc(Cl)cc2)cc1	3%	0%	-9%	?	-6%	-29%
CC(=O)N1CCC(N2CCC([C@@H]3CNC[C@H]3CO)CC2)CC1	.	49%	.	.	.	.
COc1cc(OC)cc(C(=O)NC(=S)N2CCCCC2c2cccnc2)c1 (centres undefined)	?	-20%	-12%	-24%	4µM*	38%
CCCc1cc(=O)[nH]c(SCc2noc(-c3ccc(F)cc3)n2)n1	.	-1%	.	.	.	.
